According to PubChem BioAssay (NCATS):
Results filed as inconclusive are left out. Calls of active or inactive are those of the source. Unless noted, calls follow the shape of the dose curve; as a rule, active = well fitted curve in the direction sought with a large enough effect; inconclusive = small, poorly fitted or top-dose-only effect, or another doubt; inactive = no such curve, though single readings can be large; an effect the other way counts as inactive or inconclusive.

What was measured:
[1] = biological target: Ferritin light chain (Equus caballus) (UniProt P02791); experiment: qHTS Validation Assay for Identification of Novel General Anesthetics (AID 2323); also: series mostly up to about 77 µM
In short: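 Apoferritin from horse spleen (10 uM) was mixed with 1-aminoanthracene at 50% saturation in PBS, then compounds were added. After 10 min at room temperature, fluorescence was read (ex 380 nm, em 535 nm) and normalized to free-probe and complex controls.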

[2] = biological target: ATP-dependent DNA helicase Q1 (Homo sapiens) (UniProt P46063); experiment: qHTS Validation Assay for Inhibitors of RecQ-Like Dna Helicase 1 (RECQ1) (AID 2353)
In short: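 RECQ1T1 50 nM; forked duplex (20 bp + 30-nt ss tails) 200 nM, ATP 2 mM final; pH 8.0, 2 mM MgCl2, 2.5 ug/ml poly(dI-dC); 15 min compound preincubation; discontinuous kinetic read over 2 h at RT.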

[3] = biological target: RecQ-like DNA helicase BLM (Homo sapiens) (UniProt P54132); experiment: qHTS Validation Assay for Inhibitors of Bloom's syndrome helicase (BLM) (AID 2364)
In short: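 Forked 20-bp duplex substrate (200 nM, TAMRA/BHQ-2) plus 2 mM ATP added after 15 min compound preincubation with 50 nM enzyme, pH 8.0, poly(dI-dC) 2.5 ug/ml. Strand separation followed by fluorescence (525/598 nm) over 2 h, normalized to enzyme-free and DMSO controls.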

[4] = Cytometric Cell-Based qHTS for Inhibitors of the mTORC1 Signaling Pathway in MEF (Tsc2-/-, p53-/-) Cells (AID 2660);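 also: Tsc2 and p53 null MEFs carrying empty vector with compound for 24 h; percent of cells above a phospho-rpS6 to PI ratio cutoff in each well; series mostly up to about 38 µM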
In short: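 Cells are plated, treated with compound for 24 hrs at 37 degree Celsius, then fixed, blocked and immunostained for phospho-rpS6 Ser235/236. Propidium iodide counterstain follows. Per-well % positive cells is derived from the PI-normalized phospho-S6 signal.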

[5] = High Content Imaging Cell-Based qHTS for Inhibitors of the mTORC1 Signaling Pathway in MEF (Tsc2-/-, p53-/-) Cells (AID 2666);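 also: percent of cells scored positive for phospho-rpS6 Ser235/236 immunostaining by imaging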
In short: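 Tsc2-/-, p53-/- MEFs (empty-vector stable) grown in DMEM + 10% FBS were exposed to compounds for 24 hrs at 37 degree Celsius, fixed, and stained with Alexa-488 anti-phospho-rpS6 Ser235/236 plus Hoechst. Imaging gave the percentage of positive cells per well.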

[6] = High Content Imaging Cell-Based qHTS for Inhibitors of the mTORC1 Signaling Pathway in MEF Cells (AID 2667);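 also: Tsc2-/- p53-/- MEFs stably re-expressing wild-type Tsc2 exposed 24 h; series mostly up to about 38 µM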
In short: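 Tsc2-/-, p53-/- MEFs stably re-expressing WT Tsc2, grown in DMEM + 10% FBS, were treated with compounds for 24 hrs at 37 degree Celsius, fixed, and stained with Alexa-488 phospho-rpS6 Ser235/236 antibody plus Hoechst; results given as % positive cells.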

[7] = Cytometry Cell-Based qHTS for Inhibitors of the mTORC1 Signaling Pathway in MEF cells (AID 2668);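 also: Tsc2-/- p53-/- mouse embryonic fibroblasts stably re-expressing wild-type Tsc2; percent cells positive for phospho-rpS6 Ser235/236 relative to propidium iodide stain; series mostly up to about 38 µM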
In short: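 Pathway inhibition in WT Tsc2-rescued Tsc2-/-, p53-/- MEFs is measured as the Alexa-488 phospho-rpS6 to propidium iodide intensity ratio after 24 hrs of compound at 37 degree Celsius. PI-stained cell number gives viability.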

[8] = Validation screen for small molecules that induce DNA re-replication in MCF 10A normal breast cells (AID 463097); also: nearly all actives have a fitted effect of over 60% in size
In short: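 DNA re-replication was detected as a rise in nuclei with elevated Hoechst fluorescence after a 48 hr compound exposure of MCF 10A cells at 37 C.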

[9] = biological target: Ubiquitin carboxyl-terminal hydrolase 2 (Homo sapiens) (UniProt O75604); experiment: qHTS Validation Assay for Inhibitors of Ubiquitin-specific Protease USP2a Using CHOP2 as the Reporter (AID 463106)
In short: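 Readout was coupled fluorescence (Ex 485/Em 531 nm), read 60 min after adding 25 nM final Ub-CHOP2 and 25 nM reporter substrate. Beforehand, 10 nM final USP2 core had 30 min at RT with compound in pH 8.0 buffer. Curves were fitted after normalization to NEM and flagged for artifacts using time-zero reads.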

[10] = biological target: DNA polymerase III PolC-type (Bacillus subtilis (strain 168)) (UniProt P13267); experiment: qHTS Validation Assay for the Inhibitors of DNA Replication in Gram-Positive Bacteria (AID 485295);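 also: reconstituted holoenzyme with PolC plus beta clamp SSB and primase; PicoGreen fluorescence of double-stranded DNA made on primed circular M13 template; series mostly up to about 57 µM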
In short: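 Primed replication of single-stranded M13Gori by a four-protein B. subtilis holoenzyme is measured at room temperature. Double-stranded product is quantified by PicoGreen fluorescence after an EDTA stop; inhibition is scaled between DMSO and EDTA controls.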

[11] = biological target: Tumor susceptibility gene 101 protein (Homo sapiens) (UniProt Q99816); experiment: qHTS Validation Assay for Iinhibitors of HIV-1 Budding by Blocking the Interaction of PTAP/TSG101 (AID 485342; calls by dose curve)
In short: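 Fluorescence anisotropy measured PTAP-Tsg101 interaction. Final concentrations were 10 uM protein domain and 50 nM labeled peptide, equilibrated 20 min at room temperature.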

[12] = qHTS Validation Assay to Find Inhibitors of Chronic Active B-Cell Receptor Signaling (AID 485345; active = well fitted curve in the direction sought with a large enough effect in the main read-out, with a control signal flat, not every such curve was filed as active)
In short: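 Read-out: ratio of filter-corrected green (IkappaBalpha fusion) to red (native) luciferase signal in doxycycline-induced TMD8 cells after 4 h at 37C. Titration spanned 46 uM–3 nM; Data were normalised to basal cells and 10 uM MG-132 wells.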

[13] = biological target: Beta-2 adrenergic receptor (Homo sapiens) (UniProt P07550); experiment: qHTS validation assay of beta-arrestin-biased ligands of beta2-adrenergic receptor (AID 485366)
In short: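 Compound series up to 46 microM applied to beta2-AR/beta-arrestin Tango cells, 18 hr, 37 degrees C, 5% CO2. Read-out: tTA-driven luciferase luminescence, converted to %Activity; concentration-response curves assigned curve classes.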

[14] = Quantitative high throughput screen for delayed death inhibitors of the malarial parasite plastid, 96 hour incubation (AID 488745);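 also: luciferase-expressing P. falciparum in erythrocytes at 2% hematocrit and 0.1% parasitemia; series mostly up to about 29 µM; nearly all actives have a fitted effect of over 70% in size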
In short: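 Readout is firefly luciferase luminescence from an integrated reporter in P. falciparum; lower signal marks inhibited growth. Cultures at 2% hematocrit and 0.1% parasitemia were treated with compound across two generations (96 h, 37 C, 5% CO2).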

[15] = biological target: ATP-dependent 6-phosphofructokinase (Trypanosoma brucei brucei) (UniProt O15648); experiment: qHTS Validation Assay to Find Inhibitors of T. brucei phosphofructokinase (AID 485368); also: potency is read from the fitted curve at half-maximal effect
In short: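 qHTS format, up to 57 uM. PFK 1.25 nM; F6P 0.5 mM; ATP 0.1 mM; 5 mM MgCl2, 0.01% Tween20, 0.1% BSA; 0.1 M TEA pH 8.0; 45 min RT; ADP-Glo readout; no-enzyme control = full inhibition.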

[16] = qHTS Assay for Identification of Small Molecule Inducers of Hypoxia Response (AID 2120; active = well fitted curve in the direction sought with a large enough effect in the signal ratio, with a control signal flat, not every such curve was filed as active; the % refers to the signal ratio)
In short: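 Cell-based qHTS for reporter induction: hypoxia response element controlled beta-lactamase in ME-180 cells. Compounds incubated 17 h at 37 degrees C; activity from blue/green (460/530 nm) ratio, inducers ranked by AC50.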

Measured: Potency

Sequence of RecQ-like DNA helicase BLM (Homo sapiens) (P54132 whole entry, looked up): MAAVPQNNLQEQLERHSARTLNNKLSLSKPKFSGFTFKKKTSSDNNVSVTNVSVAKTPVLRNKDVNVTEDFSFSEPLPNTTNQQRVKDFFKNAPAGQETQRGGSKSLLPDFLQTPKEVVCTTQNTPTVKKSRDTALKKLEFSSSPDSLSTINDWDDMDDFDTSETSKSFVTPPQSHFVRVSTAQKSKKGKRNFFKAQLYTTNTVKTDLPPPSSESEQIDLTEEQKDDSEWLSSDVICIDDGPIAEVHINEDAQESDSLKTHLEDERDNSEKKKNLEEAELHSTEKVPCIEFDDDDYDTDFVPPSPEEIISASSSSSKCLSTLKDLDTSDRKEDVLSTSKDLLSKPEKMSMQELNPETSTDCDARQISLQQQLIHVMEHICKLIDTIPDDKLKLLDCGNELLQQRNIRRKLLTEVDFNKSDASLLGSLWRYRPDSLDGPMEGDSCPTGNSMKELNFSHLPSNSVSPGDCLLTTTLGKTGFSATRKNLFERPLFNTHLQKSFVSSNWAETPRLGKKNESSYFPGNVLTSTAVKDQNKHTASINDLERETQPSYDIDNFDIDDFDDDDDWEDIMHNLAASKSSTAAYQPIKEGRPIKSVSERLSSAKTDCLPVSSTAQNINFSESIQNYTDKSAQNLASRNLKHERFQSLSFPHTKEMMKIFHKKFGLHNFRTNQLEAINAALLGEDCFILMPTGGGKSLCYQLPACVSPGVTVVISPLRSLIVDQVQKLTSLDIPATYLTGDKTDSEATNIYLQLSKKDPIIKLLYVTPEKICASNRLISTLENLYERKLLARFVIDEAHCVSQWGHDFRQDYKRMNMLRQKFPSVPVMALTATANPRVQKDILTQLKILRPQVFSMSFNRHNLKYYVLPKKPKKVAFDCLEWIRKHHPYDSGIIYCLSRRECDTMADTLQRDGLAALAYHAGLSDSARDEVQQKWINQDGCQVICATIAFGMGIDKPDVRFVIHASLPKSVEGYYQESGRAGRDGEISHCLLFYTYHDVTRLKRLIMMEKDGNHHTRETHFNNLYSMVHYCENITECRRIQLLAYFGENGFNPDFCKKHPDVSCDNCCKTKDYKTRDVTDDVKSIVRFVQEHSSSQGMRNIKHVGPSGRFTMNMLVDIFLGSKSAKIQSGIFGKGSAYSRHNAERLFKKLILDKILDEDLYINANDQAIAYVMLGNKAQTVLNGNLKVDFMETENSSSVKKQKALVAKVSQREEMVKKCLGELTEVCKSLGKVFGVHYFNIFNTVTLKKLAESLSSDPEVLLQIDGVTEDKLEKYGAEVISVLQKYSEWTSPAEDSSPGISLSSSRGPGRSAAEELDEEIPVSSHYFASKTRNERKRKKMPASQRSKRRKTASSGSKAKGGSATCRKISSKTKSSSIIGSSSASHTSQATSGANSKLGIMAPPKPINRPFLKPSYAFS
Sequence of Ubiquitin carboxyl-terminal hydrolase 2 (Homo sapiens) (O75604 whole entry, looked up): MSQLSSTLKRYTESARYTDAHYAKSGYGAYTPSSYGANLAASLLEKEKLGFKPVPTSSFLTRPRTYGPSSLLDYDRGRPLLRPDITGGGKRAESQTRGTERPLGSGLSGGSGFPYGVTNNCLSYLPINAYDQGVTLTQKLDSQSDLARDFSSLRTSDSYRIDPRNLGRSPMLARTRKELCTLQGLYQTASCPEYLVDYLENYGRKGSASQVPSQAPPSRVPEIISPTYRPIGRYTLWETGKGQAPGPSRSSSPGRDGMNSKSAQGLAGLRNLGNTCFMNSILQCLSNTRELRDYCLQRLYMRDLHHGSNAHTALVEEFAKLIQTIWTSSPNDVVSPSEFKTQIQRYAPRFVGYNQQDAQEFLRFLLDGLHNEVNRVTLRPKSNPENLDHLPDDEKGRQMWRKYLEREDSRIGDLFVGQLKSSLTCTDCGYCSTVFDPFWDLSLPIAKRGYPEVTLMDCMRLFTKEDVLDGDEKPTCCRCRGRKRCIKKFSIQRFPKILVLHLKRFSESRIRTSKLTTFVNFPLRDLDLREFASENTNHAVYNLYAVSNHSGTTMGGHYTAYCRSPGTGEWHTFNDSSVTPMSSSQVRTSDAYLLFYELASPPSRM
Sequence of ATP-dependent 6-phosphofructokinase (Trypanosoma brucei brucei) (O15648 whole entry, looked up): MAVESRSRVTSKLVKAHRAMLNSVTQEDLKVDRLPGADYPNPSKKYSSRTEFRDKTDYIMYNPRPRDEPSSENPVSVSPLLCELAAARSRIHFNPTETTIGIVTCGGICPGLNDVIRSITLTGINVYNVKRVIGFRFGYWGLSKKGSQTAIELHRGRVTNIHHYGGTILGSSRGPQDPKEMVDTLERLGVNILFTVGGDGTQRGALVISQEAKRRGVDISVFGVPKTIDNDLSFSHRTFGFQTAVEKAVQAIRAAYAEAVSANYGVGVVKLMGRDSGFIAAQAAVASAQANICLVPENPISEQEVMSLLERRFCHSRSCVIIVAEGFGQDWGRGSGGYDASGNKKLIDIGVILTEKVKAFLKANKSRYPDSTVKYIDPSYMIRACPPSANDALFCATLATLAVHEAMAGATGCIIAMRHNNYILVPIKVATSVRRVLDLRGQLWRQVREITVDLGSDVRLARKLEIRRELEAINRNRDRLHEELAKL
Sequence of DNA polymerase III PolC-type (Bacillus subtilis (strain 168)) (P13267 whole entry, looked up): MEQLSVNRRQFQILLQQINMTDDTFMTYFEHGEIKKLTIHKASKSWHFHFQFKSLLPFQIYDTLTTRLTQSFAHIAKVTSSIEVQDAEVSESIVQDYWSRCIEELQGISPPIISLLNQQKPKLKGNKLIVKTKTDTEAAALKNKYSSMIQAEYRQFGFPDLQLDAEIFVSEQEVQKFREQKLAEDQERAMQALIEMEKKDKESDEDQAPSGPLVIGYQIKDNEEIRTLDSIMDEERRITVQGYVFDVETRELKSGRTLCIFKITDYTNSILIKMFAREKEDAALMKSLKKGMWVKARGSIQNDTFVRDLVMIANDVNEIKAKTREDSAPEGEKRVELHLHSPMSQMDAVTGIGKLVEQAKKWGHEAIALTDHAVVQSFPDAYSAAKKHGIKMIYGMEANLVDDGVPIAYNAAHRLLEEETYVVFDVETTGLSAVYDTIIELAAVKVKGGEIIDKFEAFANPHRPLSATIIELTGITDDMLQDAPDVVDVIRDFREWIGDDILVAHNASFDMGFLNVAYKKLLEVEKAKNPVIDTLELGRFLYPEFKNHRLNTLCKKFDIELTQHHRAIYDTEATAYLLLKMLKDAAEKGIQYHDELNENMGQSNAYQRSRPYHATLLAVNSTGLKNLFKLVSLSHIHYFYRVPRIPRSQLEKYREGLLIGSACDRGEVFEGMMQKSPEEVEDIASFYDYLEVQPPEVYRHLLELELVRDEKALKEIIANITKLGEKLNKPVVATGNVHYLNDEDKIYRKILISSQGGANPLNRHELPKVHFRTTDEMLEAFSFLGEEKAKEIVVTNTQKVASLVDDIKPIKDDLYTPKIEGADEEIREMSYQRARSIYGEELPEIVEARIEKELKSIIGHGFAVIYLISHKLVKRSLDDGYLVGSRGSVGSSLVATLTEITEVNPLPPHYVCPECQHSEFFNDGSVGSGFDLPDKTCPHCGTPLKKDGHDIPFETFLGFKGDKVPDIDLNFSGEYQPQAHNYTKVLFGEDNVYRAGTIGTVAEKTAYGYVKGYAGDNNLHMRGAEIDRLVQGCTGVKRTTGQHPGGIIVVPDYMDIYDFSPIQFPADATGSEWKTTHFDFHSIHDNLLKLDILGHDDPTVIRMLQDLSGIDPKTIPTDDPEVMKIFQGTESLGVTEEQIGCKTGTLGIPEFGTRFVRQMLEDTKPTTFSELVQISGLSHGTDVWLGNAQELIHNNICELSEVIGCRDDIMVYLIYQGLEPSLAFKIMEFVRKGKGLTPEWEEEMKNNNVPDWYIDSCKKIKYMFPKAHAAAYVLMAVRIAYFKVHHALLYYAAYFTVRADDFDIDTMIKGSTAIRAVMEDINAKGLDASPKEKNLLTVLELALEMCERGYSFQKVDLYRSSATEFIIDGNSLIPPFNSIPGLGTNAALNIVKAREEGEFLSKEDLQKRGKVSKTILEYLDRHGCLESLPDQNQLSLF
Sequence of Tumor susceptibility gene 101 protein (Homo sapiens) (Q99816 whole entry, looked up, the tested form may be a part): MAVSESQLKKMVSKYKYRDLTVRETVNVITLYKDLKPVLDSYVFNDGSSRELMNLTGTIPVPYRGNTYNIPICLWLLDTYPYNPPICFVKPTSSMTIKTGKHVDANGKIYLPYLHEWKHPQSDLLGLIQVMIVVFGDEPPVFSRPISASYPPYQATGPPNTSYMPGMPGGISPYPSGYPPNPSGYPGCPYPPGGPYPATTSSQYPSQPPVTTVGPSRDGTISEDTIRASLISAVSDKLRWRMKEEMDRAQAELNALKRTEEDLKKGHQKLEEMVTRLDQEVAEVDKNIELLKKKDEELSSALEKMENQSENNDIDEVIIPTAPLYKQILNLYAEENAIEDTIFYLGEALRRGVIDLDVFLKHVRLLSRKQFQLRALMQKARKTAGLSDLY
Sequence of ATP-dependent DNA helicase Q1 (Homo sapiens) (P46063 whole entry, looked up): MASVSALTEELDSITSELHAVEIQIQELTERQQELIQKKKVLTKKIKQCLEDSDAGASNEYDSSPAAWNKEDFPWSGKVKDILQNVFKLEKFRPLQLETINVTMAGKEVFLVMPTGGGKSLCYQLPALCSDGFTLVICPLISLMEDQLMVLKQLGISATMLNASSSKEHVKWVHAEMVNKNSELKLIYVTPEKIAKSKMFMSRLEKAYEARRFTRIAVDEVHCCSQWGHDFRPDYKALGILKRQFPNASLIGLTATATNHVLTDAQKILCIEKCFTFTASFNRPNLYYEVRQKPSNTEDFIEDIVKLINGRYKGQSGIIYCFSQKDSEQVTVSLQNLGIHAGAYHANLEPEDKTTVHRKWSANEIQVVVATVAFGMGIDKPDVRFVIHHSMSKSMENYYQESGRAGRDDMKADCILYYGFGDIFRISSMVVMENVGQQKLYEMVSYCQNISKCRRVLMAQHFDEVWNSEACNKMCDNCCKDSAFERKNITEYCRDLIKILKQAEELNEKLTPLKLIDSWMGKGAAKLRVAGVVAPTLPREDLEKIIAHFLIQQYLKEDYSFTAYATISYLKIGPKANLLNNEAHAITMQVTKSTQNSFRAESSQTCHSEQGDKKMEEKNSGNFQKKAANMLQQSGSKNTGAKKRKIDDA

COc1cccc(OC)c1OCCNCC1COc2ccccc2O1 (stereo not given)
inactive: [1] | [2] | [3] | [4] | [5] | [6] | [7] | [8] | [9] | [10] | [11] | [12] | [13] | [14]

C=CC(C)=C[C@@]1(C)SC(=O)C(C)=C1O
inactive: [4] | [5] | [6] | [7] | [9] | [10] | [11] | [12] | [13]

CN(C)c1nc2c(Br)c(Br)c(Br)c(Br)c2[nH]1
inactive: [2] | [4] | [5] | [9] | [11] | [13] | [15]

O=c1[nH]c2cc(Cl)c(Cl)cc2[nH]c1=O
inactive: [1] | [2] | [4] | [5] | [6] | [8] | [9] | [11] | [12] | [13]

CCCn1c(=O)c2[nH]c(-c3ccc(OCC(=O)NCCN)cc3)nc2n(CCC)c1=O
inactive: [1] | [2] | [3] | [4] | [5] | [6] | [7] | [8] | [9] | [10] | [11] | [12] | [13]

Nc1ccc(O)c([N+](=O)[O-])c1
inactive: [16]

NCCCS(=O)(=O)O
inactive: [1] | [2] | [3] | [4] | [6] | [7] | [9] | [10] | [11] | [12] | [13]

CCNC(=O)[C@H]1O[C@@H](n2cnc3c(N)nc(NCCc4ccc(CCC(=O)O)cc4)nc32)[C@H](O)[C@@H]1O
inactive: [4] | [5] | [6] | [7] | [9] | [10] | [11] | [13]

NC(=S)NCCC[C@H](N)C(=O)O
active: [15] 19 µM
inactive: [4] | [5] | [6] | [7] | [9] | [10] | [11] | [12] | [13]

O=C1NC(=O)/C(=C/c2ccc(-c3ccc(F)cc3O)o2)S1
inactive: [4] | [5] | [6] | [7] | [9] | [10] | [11] | [13]

OC[C@H]1O[C@@H](n2cnc3c(NC4CCCC4)ncnc32)[C@H](O)[C@@H]1O
inactive: [4] | [5] | [6] | [7] | [9] | [10] | [11] | [13]

Nc1nc(Cl)nc2c1ncn2[C@@H]1O[C@H](COP(=O)(O)OP(=O)(O)OP(=O)(O)O)[C@@H](O)[C@H]1O
inactive: [4] | [5] | [6] | [9] | [10] | [11] | [13]

N.N.N.N.N.N.N.N.N.N.N.N.N.N.O.O.[Ru+4].[Ru+5].[Ru+5]
inactive: [4] | [5] | [6] | [7] | [11] | [13]

CCC1C(=O)OCC1Cc1cncn1C (stereo not given)
inactive: [4] | [5] | [6] | [7] | [9] | [10] | [11] | [12] | [13] | [15]

CO/S(=N\S(=O)(=O)c1ccc(Cl)cc1)c1ccc([N+](=O)[O-])cc1 (stereo not given)
inactive: [4] | [5] | [6] | [7] | [9] | [10] | [11] | [12] | [13]

Nc1nc(Nc2ccccc2)nc2c1ncn2[C@@H]1O[C@H](CO)[C@@H](O)[C@H]1O
inactive: [4] | [5] | [6] | [7] | [9] | [10] | [11] | [13]

CN1CC(=O)N/C1=N/C(=O)Nc1cccc(Cl)c1
inactive: [4] | [5] | [6] | [9] | [10] | [11] | [12] | [13] | [15]

CNC(=O)[C@H]1O[C@@H](n2cnc3c(NCc4cccc(I)c4)ncnc32)[C@H](O)[C@@H]1O
inactive: [4] | [5] | [6] | [7] | [9] | [10] | [11] | [13]

C[N+]1(C)C2CC(OC(=O)[C@H](CO)c3ccccc3)CC1C1OC12 (stereo not given in full)
inactive: [4] | [5] | [6] | [7] | [9] | [11] | [12] | [13]

Nc1nc(Cl)nc2c1ncn2[C@@H]1O[C@H](CO)[C@@H](O)[C@H]1O
inactive: [4] | [5] | [6] | [7] | [9] | [11] | [13] | [15]

NC[C@H]1O[C@@H](n2cnc3c(N)ncnc32)[C@H](O)[C@@H]1O
inactive: [4] | [5] | [6] | [7] | [9] | [11] | [13] | [15]
